Many of the other results were omitted from the sample, so hits are more common in it than they were.
RGS12 GoLoco inh: qHTS Assay for Inhibitors of RGS12 GoLoco Motif Activity (Red Fluorophore) | Gai1:RGS12 GoLoco peptide FP, rhodamine, 10 min | Potency, µM (series often up to 61.6 µM), for the others: at the highest dose activity, negative = inhibition, hits mostly inhibitors | 230,000 compounds, 0.44% hits | AID 880, 2007; active means well fitted inhibition curve with a large enough effect, not every such curve was filed as active; inactive means no such curve, though single readings can be large or run the other way; further: on the % scale 0 is the no-effect control and ±100 the full control effect; nearly all actives have a fitted effect of over 30% in size
ERG-DNA inh: qHTS for Small Molecule Inhibitors of the ERG Ets/DNA interaction. Transcriptional regulator ERG (Homo sapiens), P11308. fluorescence polarization, His-ERG Ets domain / labelled DNA. Potency, µM (top dose mostly 76.9 µM), inactives show top-dose FP activity, negative = inhibition, hits mostly inhibitors. 370,000 compounds, 0.028% hits; active means well fitted inhibition curve with a large enough effect in the polarisation, with a control signal flat; inconclusive means small, poorly fitted or top-dose-only effect, or effect the other way, or a change in a side signal; inactive means no such curve, though single readings can be large or run the other way; the % refers to the polarisation;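 further: polarization taken with two DNA probes labelled with fluorescein and Texas red; % of control where 0% means no effect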
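His-tagged ERG Ets domain (1 uM in the protein solution; 300mM KCl, 50mM Tris-HCl, 1mM EDTA, 1mM DTT, pH 7.5) received compound, then a probe mix of 5 nM fluorescein-DNA and 100nM Texas-615-DNA. Fluorescence polarization was read for both dyes.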
TRb-SRC2 inh: qHTS for Inhibitors of the Interaction of Thyroid Hormone Receptor and Steroid Receptor Coregulator 2; Thyroid hormone receptor beta (Homo sapiens), P10828; TRbeta-SRC2 peptide binding, fluorescence polarization; receptor liganded with 1 µM T3; Potency, µM (titrated, usually from 106 µM), inactives show at the top dose activity change, negative = inhibition, actives largely listed as inhibitors; 280,000 compounds, 0.065% hits; active means well fitted inhibition curve with a large enough effect; inconclusive means small, poorly fitted or top-dose-only effect, or effect the other way;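 further: plate controls were bound peptide for no effect and peptide without receptor for full effect; nearly all actives have a fitted effect of over 50% in size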
Target sequence (P10828 whole entry, looked up): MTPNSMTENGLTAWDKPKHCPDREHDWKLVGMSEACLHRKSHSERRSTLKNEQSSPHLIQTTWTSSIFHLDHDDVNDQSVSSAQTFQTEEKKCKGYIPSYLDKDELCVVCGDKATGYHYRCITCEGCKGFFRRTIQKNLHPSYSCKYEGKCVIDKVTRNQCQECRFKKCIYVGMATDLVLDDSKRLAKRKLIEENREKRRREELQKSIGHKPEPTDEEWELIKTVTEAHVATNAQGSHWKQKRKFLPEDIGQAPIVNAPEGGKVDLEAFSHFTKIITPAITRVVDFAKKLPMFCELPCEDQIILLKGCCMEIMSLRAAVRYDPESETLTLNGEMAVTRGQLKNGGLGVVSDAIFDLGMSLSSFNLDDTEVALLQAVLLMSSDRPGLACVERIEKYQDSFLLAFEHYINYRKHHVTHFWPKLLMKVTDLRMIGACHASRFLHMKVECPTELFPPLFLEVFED
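Polarization signal, normalized between peptide-alone and full complex controls, measured compound effects on T3-liganded human TRb LBD (0.6 uM) binding 20 nM Texas Red SRC2 peptide after 5 hr.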
TexasRed fluor: Total Fluorescence Counterscreen for Inhibitors of the Interaction of Thyroid Hormone Receptor and Steroid Receptor Coregulator 2. 280,000 compounds, 0.29% hits. Potency, µM (highest dose often 106 µM), for the others: at the highest dose fluorescence change, negative = quenching. TRb/SRC2 Texas Red total fluorescence interference; active means well fitted curve in either direction with a large enough effect; inconclusive means small, poorly fitted or top-dose-only effect; further: on the % scale 0 is the no-effect control and ±100 the full control effect
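Human TRb ligand-binding domain at 0.6 uM with 20 nM Texas Red SRC2 peptide in Tris buffer containing 1 uM T3 and 5% DMSO, incubated with compound 5 h at ambient temperature. Total fluorescence (555/632 nm) calculated as parallel + 2 × perpendicular.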
* = called active by the depositor; ? = inconclusive; / = no result given; ! = not confirmed by another sample; [ ] = remark or other dose. Potency means the concentration at half of the fitted maximal effect.

SMILES | RGS12 GoLoco inh | ERG-DNA inh | TRb-SRC2 inh | TexasRed fluor
COc1ccc(CNS(=O)(=O)c2ccc3c(c2)CC(C)N3C(=O)C2CC2)cc1 (centres undefined) | / | -8% | / | /
c1ccc(C(c2cccc3c2ccc2ccccc23)[C@H](c2ccccc2)c2cccc3c2ccc2ccccc23)cc1 (some centres undefined) | 9%[14.2 µM] | / | / | /
Oc1ccc(N=Cc2ccc(-c3cccs3)s2)cc1 | -25% | ? | 32µM* | 9%
CC1(C)CCC[C@@](C)([C@H]2CC[C@]3(C)[C@@H]2[C@H](O)CC2[C@@]4(C)CC[C@H](O)C(C)(C)[C@@H]4[C@@H](O)C[C@]23C)O1 (some centres undefined) | / | / | 5% | 0%
C[N+](C)(C)CCN(Cc1ccc(Cl)cc1)c1ccccn1 | 6.3µM* | -2% | 3% | -2%
CCCC[C@H](NC(=O)[C@H](CO)NC(=O)[C@H](Cc1ccc(O)cc1)NC(=O)[C@H](CO)NC(C)=O)C(=O)N[C@@H](CCC(=O)O)C(=O)N[C@@H](Cc1cnc[nH]1)C(=O)N[C@H](Cc1ccccc1)C(=O)N[C@@H](CCCNC(=N)N)C(=O)N[C@@H](Cc1c[nH]c2ccccc12)C(=O)NCC(=O)N[C@@H](CCCCN)C(=O)N1CCC[C@H]1C(=O)N[C@H](C(N)=O)C(C)C | / | / | 5% | 5%
CCOC(=O)C1=NN(c2ccc(Cl)cc2Cl)C(C)(C(=O)OCC)C1 (centres undefined) | / | / | 5%[201 µM] | -2%[201 µM]
Cc1cc2nc3ccc(=[N+](C)C)cc-3sc2cc1N | -32% | ? | 7.9µM* | 45µM*[fluorescent]
O=C(O)c1cc2c(s1)-c1ccccc1CC2 | 9% | 16µM* | -4% | 0%
COc1cc2ccccc2cc1C(=O)Nc1ccc2oc(-c3cccc(C)c3)nc2c1 | / | 6% | ? | 3.2µM*[quencher]
Cc1ccc(N2C(=O)C3CC(c4ccccc4)=C4C5C=CC(C6C(=O)N(c7ccc(C)cc7)C(=O)C56)C4C3C2=O)cc1 (centres undefined) | 5% | -5% | 15% | 0%
COc1ccc(C2CC(c3ccccc3)=NN2C(=O)COC(=O)c2cc(S(=O)(=O)N3CCOCC3)ccc2Cl)cc1 (centres undefined) | 13µM* | / | 5%[53 µM] | -3%[53 µM]
CCOC(=O)CC1(C)OCC(C[N+]2(C)CCCCC2)O1 (centres undefined) | 11µM* | -5% | -2% | 2%
CCCCCCC(C)(C)S | / | / | -1%[201 µM] | -6%[201 µM]
COc1ccc(-c2ccc(NS(=O)(=O)c3ccc(F)c(C(F)(F)F)c3)cc2)nn1 | / | 5% | -4% | 224µM*[quencher]
O=S(=O)(NCc1ccc(F)cc1)c1ccc2[nH]c3c(c2c1)CCCC3 | / | 1% | -1% | 3%
CC1=CC(=O)CC(C)(C)C1 | / | / | -2%[201 µM] | -3%[201 µM]
O=C1C2=CC[C@@H]3C(=O)N(c4ccc(F)cc4F)C(=O)[C@H]3[C@H]2[C@H](O)[C@H]2O[C@H]12 | / | / | 2%[11.2 µM] | -3%[11.2 µM]
COCCCNc1c2c3c(cccc3[nH]c1=O)C(=O)c1ccccc1-2 | 4.5µM* | 7.1µM* | ? | ?
O=C(c1ccccc1)N1CCN(c2ccc(NCc3ccc4c(c3)OCO4)cc2)CC1 | -15% | -2% | -13% | -2%
COC(=O)c1ccccc1S(=O)(=O)N1CCc2nc(-c3ccc(OC)cc3C)c3c(c2C1)CO[C@@H](c1ccccc1)C3 | -1%[14.2 µM] | / | -1%[11.2 µM] | -3%[11.2 µM]
CCN1C(=O)c2ccccc2Sc2ccc(NC(=O)Nc3cccc([N+](=O)[O-])c3C)cc21 | / | 4% | -22% | 0.0005µM*[quencher]
COc1cc2ccc(=O)oc2cc1OCC(O)C(C)(C)O (centres undefined) | 5% | 2% | 4% | -1%
O=C(O)c1ccc(Cl)c2c1C1C=CCC1C(c1ccccn1)N2 (centres undefined) | 10µM* | / | ? | -3%
CC[C@H](C)[C@H](N)C(=O)N[C@H]1CCC(=O)NCC(C(=O)N[C@@H](Cc2ccc(O)cc2)C(=O)N[C@@H](CCCNC(=N)N)C(=O)N[C@@H](CC(C)C)C(=O)N[C@@H](CCCNC(=N)N)C(=O)N[C@@H](Cc2ccc(O)cc2)C(N)=O)NC(=O)[C@@H]2CCCN2C(=O)[C@@H](NC(=O)[C@@H](N)[C@@H](C)CC)CCC(=O)NCC(C(=O)N[C@@H](Cc2ccc(O)cc2)C(=O)N[C@@H](CCCNC(=N)N)C(=O)N[C@@H](CC(C)C)C(=O)N[C@@H](CCCNC(=N)N)C(=O)N[C@@H](Cc2ccc(O)cc2)C(N)=O)NC(=O)[C@@H]2CCCN2C1=O (some centres undefined) | / | / | 0% | -3%
SMILES | RGS12 GoLoco inh | ERG-DNA inh | TRb-SRC2 inh | TexasRed fluor
O=C(O)c1ccc(/C=N/N2CCN(Cc3ccc(Cl)cc3)CC2)cc1 | 8% | 7% | -6% | 0%
Cc1nc(COC(=O)c2ccc(CO)cc2)cs1 | 2% | 1% | -6% | -1%
NNC(=O)c1ccc[n+](CCc2ccccc2)c1 | 1%[14.2 µM] | / | / | /
CCOC(=O)c1ccc2c(c1)n(CCO)c(C)[n+]2CC | 1.6µM* | -1% | -2% | 2%
O=C1c2ccccc2C(=O)c2c(O)ccc(O)c21 | 28µM* | / | -2% | 1%
CC(C)C[C@@H](/C=C/S(C)(=O)=O)NC(=O)[C@H](CC(C)C)NC(=O)[C@H](CC(C)C)NC(=O)OCc1ccccc1 | 4% | / | -6% | 0%
O=C1C(=Cc2cccn2-c2ccc(O)cc2)C(=O)c2ccccc21 | 20µM* | 0% | -2% | -3%
O=S(=O)(NCc1ccc(Cl)cc1)c1ccc2[nH]c3c(c2c1)CCCC3 | / | 3% | -7% | 25µM*[quencher]
CCOC(=O)c1ccc2c(c1)n(CC)c(/C=C/N(C)c1ccccc1)[n+]2CC | 1.6µM* | 4% | -1% | -2%
CNc1nc(=O)n(C2CCC(O)CC2)c(=O)n1C (centres undefined) | / | / | 2%[201 µM] | -1%[201 µM]
CCn1c(C)[n+](CCOCC[n+]2c(C)n(CC)c3cc(Cl)c(Cl)cc32)c2cc(Cl)c(Cl)cc21 | 7.9µM* | / | -4% | -3%
Cc1[nH]n(-c2ccccc2)c(=S)c1C=Nc1cccc([N+](=O)[O-])c1 | 13µM* | 1% | 3% | 0%
COC(=O)[C@@H]1C[C@H]1[C@@H](NC(=O)c1ccccc1)c1ccccc1 | -1% | -2% | 15% | -3%
C=CCOc1ccc(C2OC34CCCCC3C(C#N)(C#N)C2(C#N)C(=N)O4)cc1 (centres undefined) | -73% | ? | 3% | 2%
Cc1cc(O)c(C=O)c2c1C(=O)Oc1c(CO)c(O)c3c(c1O2)C(O)OC3=O (centres undefined) | 11µM* | -18% | ? | 11µM*[quencher]
Cn1ccc(-c2ccccc2)n1 | 6% | 4% | -2% | -1%
CSc1ccc(CCNC(=O)c2ccc(-n3c(C)cc4c3CCC(C)C4)cc2)cc1 (centres undefined) | / | 1% | -11% | 22µM*[quencher]
COc1ccc(OC)c(Nc2nc(=O)c3cccnc3s2)c1 | 25µM* | 8% | 4% | -1%
O=C(Nc1nnc(S(=O)(=O)N2CCCCC2)s1)c1ccc(F)cc1 | / | -1% | -12% | 100µM*[quencher]
COC(=O)N1C2=C(c3ccccc3[C@@H]1CC(=O)Nc1ccc3cc4ccccc4cc3c1)[C@@H]1C(=O)N(c3ccccc3)C(=O)[C@@H]1[C@H](C)C2 | 5%[14.2 µM] | / | -2%[11.2 µM] | -4%[11.2 µM]
CCCCC(CC)COC(=O)CS (centres undefined) | / | / | 6%[201 µM] | 0%[201 µM]
CC1(C)Oc2ccc3ccc(=O)oc3c2-c2cnoc21 | 10µM* | 7% | 7% | -3%
Cc1ccc(-c2cc(C3C4C=CCC(C)C4C(=O)N3Cc3ccccc3)ccc2F)cc1 (centres undefined) | / | / | 3% | -1%
NC(C(=O)O)C(CC(=O)O)c1ccc(Cl)cc1 (centres undefined) | 10% | / | -4% | 0%

Screening data as filed in PubChem BioAssay.
